Screens (PubChem BioAssay)
Most compounds without a hit are left out; they make up all but 6.3% or so of the library.
VP16 counter: inhibits Gal4-VP16 luciferase reporter, ROR gamma counter-screen; Drosophila S2 Gal4-VP16 UAS-luciferase, luminescence, 20 h; Potency, µM (top dose mostly 53.6 µM), without a hit: at the highest dose activity, negative = inhibition, most hits filed as inhibitors; hit rate 3.5% among 310,000; AID 2546;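 also: Gal4-VP16 expression switched on by copper sulfate through the metallothionein promoter; % is scaled to controls: 0 for no effect and ±100 for the full control effect; nearly all actives have a fitted effect of over 50% in size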
HepG2 viability: HepG2 cytotoxicity, counter-screen for TGF-b inhibitors. HepG2 CAGA-GFP viability, ATP luminescence, 18 h. Potency, µM (titrated, usually from 46.1 µM), for the others: at the highest dose activity change, negative = cytotoxicity, hits mostly cytotoxic. hit rate 0.76% among 410,000. AID 588856
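HepG2 CAGA-GFP cells (1000/well, DMEM with 1% FBS) received compound, then TGF-beta at 500 pg/mL final, and were incubated 18 hours at 37 degrees C. Viability was read by CellTiter-Glo luminescence. Media-only wells were set as complete cell-killing and DMSO as no toxicity.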
ATXN2 expr inh: inhibitors of ATXN2 expression; AID 1745845; HEK-293 ATXN2-luciferase reporter, luminescence, 24 h; Potency, µM (series often up to 57 µM), for inactives: at the top dose activity change, negative = inhibition, actives largely listed as inhibitors; hit rate 0.72% among 360,000; also: % is scaled to controls: 0 for no effect and ±100 for the full control effect; nearly all actives have a fitted effect of over 55% in size
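ATXN2-luciferase reporter cells (luciferase flanked by upstream and downstream ATXN2 gene portions) were treated 24 h at 37 °C with compounds at up to 57 uM. SteadyGlo luminescence gave expression; GF-AFC fluorescence gave viability.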
S2 tox: reduces viability in counter-screen for ATXN expression inhibitors | hit rate 0.49% among 400,000 | S2 cells (HEK-293 line with an ATXN2-luciferase reporter) viability, CellTiter-Fluor protease fluorescence, 24 h | Potency, µM (top dose mostly 56.7 µM), actives largely listed as cytotoxic | AID 651635; also: nearly all actives have a fitted effect of over 40% in size
TGFb inhibitor: blocks TGF-b signaling. HepG2 CAGA-GFP TGF-b/SMAD3 reporter, GFP fluorescence, 18 h; TGF-beta stimulated, 500 pg/mL final. Potency, µM (highest dose often 46.1 µM), for inactives: at the highest dose activity, negative = inhibition, hits mostly inhibitors. hit rate 1.2% among 410,000. AID 588855; also: % is scaled to controls: 0 for no effect and ±100 for the full control effect; nearly all actives have a fitted effect of over 65% in size
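Read-out: total well GFP (ex488/em500-530) summed from mean per-cell fluorescence. Cells: HEPG2 CAGA-GFP, 1% FBS DMEM, 18 h at 37 degrees C with 500 pg/mL final TGF-beta. Unstimulated wells served as the full-inhibition control; stimulated DMSO wells = 0%.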
RORg inh: inhibitors of mouse ROR gamma transcriptional activity; P51450; Drosophila S2 Gal4-RORgamma UAS-luciferase reporter, 20 h; Potency, µM (doses to about 53.6 µM), inactives show at the highest dose activity change, negative = inhibition, usual class: inhibitors; hit rate 5.4% among 310,000; also: % is scaled to controls: 0 for no effect and ±100 for the full control effect; nearly all actives have a fitted effect of over 60% in size
Target sequence (P51450 whole entry, looked up, the tested form may be a part): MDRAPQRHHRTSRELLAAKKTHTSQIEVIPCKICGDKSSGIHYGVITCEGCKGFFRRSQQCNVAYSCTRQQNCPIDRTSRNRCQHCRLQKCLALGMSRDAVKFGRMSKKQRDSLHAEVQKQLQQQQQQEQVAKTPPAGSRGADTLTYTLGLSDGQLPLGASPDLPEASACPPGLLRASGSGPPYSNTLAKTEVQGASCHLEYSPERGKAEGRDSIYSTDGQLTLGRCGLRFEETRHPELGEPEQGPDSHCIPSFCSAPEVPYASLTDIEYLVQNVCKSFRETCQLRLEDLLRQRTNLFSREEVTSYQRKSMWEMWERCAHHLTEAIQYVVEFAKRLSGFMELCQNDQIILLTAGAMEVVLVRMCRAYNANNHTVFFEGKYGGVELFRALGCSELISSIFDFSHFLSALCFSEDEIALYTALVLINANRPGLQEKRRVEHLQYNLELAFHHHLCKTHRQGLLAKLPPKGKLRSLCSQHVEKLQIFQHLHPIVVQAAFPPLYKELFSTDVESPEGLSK
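Using a luciferase readout, inhibitors were identified by reduced reporter activity in Drosophila cells coexpressing a copper-inducible Gal4–ROR gamma fusion and UAS-driven Photinus luciferase, incubated 20 hr after 700 uM copper sulfate.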
Numbers without * were called inactive; i = inactive; ? = inconclusive; / = no result shown; ! = repeats disagree. Calls follow the shape of the dose curve; as a rule, active = well fitted curve in the direction sought with a large enough effect; inconclusive = small, poorly fitted or top-dose-only effect, or another doubt; inactive = no such curve, though single readings can be large; an effect the other way counts as inactive or inconclusive. Potency is read from the fitted curve at half-maximal effect.

SMILES	VP16 counter	HepG2 viability	ATXN2 expr inh	S2 tox	TGFb inhibitor	RORg inh
Cc1c(CCC(=O)NCCCn2ccnc2)c(=O)oc2cc3oc4c(c3cc12)CCCC4	16µM*	-36%	?	?	-18%	1.3µM*
CC1CCCCC1NC(=O)CN1c2cccc3cccc(c23)S1(=O)=O (stereo not drawn)	/	-3%	15%	i	?	/
O=C(NC(=S)NCc1ccccc1)c1cccc(Cl)c1	7.1µM*	-4%	0%	i	1%	6.3µM*
CCCCOc1ccc(/C=N/NC(=O)c2csc(C)c2C)cc1	?	-39%	-15%	i	-5%	11µM*
Cn1c(=O)c2c(nc(NCCc3ccccc3)n2Cc2cccc(Br)c2)n(C)c1=O	/	-11%	-14%	?	-37%	/
CN1CCC(N(C)C(=S)NC(=O)c2cc(-c3cccc(Br)c3)nc3ccccc23)CC1	0.89µM*	-16%	-27%	i	2%	0.25µM*
CCc1ccc2c(c1)cc(CN(C(=S)Nc1cccc(C)c1)C1CC1)c1nnnn12	10%	0%	-11%	i	1%	6.3µM*
O=C1c2cccnc2-c2ncccc21	2%	-7%	-1%	?	16%	-10%
COc1ccc(/C=C/C(=O)NC(=S)N2CCCCC2)cc1OC	?	3%	3%	i	-24%	?
Oc1ccc(Cl)cc1C1C=C(c2ccc3c(c2)OCO3)NC(c2ccc(C(F)(F)F)cc2)N1 (stereo not drawn)	/	-92%	/	/	16µM*	/
CCN(Cc1cc(=O)n2ccsc2n1)Cc1nc2ccccc2c(=O)[nH]1	10µM*	-15%	-10%	i	0%	2.2µM*
O=S(=O)(/C=C/c1ccccc1)N1CCC(n2c(C3CCCO3)nc3cccnc32)CC1 (stereo not drawn)	/	/	/	i	/	/
CC(C)C[C@H]1CNC(=S)N1CC1CCCN1C[C@H](CC(C)C)N1C[C@H](Cc2ccc(O)cc2)N(CC2CCCCCC2)C1=S (stereo partly drawn)	/	-54%	?	?	?	/
Cc1cc(Nc2ncc(Cl)cc2Cl)n(-c2ccccc2C)n1	?	-10%	0%	i	25%	8.9µM*
CCOC(=O)c1[nH]c(C)c(/C(O)=C2\C(=O)C(=O)N(CCCN3CCOCC3)C2c2cccs2)c1C (stereo not drawn)	0%	-11%	-3%	i	-12%	?
CCOC(=O)c1c(NC(=O)CN(CC)CC)sc2c1CCN(C(=O)OCC)C2	?	-31%	-24%	i	?	?
Fc1ccccc1CN1CCCN(C(=S)Nc2cccc(Cl)c2)C1	?	-19%	-27%	i	?	7.1µM*
COC1=C(Br)C(=O)c2ncccc2C1=O	/	-52%	15µM*	24µM*	?	/
Cn1nc(-c2ccccn2)nc2c(=O)n(C)c(=O)nc1-2	0.56µM*	2.8µM*	?	/	2.2µM*	0.45µM*
COc1ccccc1NS(=O)(=O)c1cn(C)c(C)n1	/	-14%	-15%	i	4%	/
CC1(C)CNc2cc(NC(=O)c3cccnc3NCc3ccncc3)ccc21	/	/	1%	/	/	/
Cc1nn2c(nc(N3CCCCC3)c3ccccc32)c1C=O	-21%	-41%	-4%	/	?	?
C=CCNC(=S)Nc1ccc(C)c(S(=O)(=O)N2CCCCC2)c1	-1%	1%	-2%	/	10%	11µM*
C=CCC[C@@H](Cc1ccc(F)cc1)C(=O)OC[C@@H](Cc1c[nH]c2ccccc12)NC(=O)[C@@H](CC=C)CC(=O)N(CCO)Cc1ccccc1	/	-69%	?	?	13µM*	/
CC(C)=CCc1c(O)cc2occ(-c3ccc4c(c3)OCO4)c(=O)c2c1O	14µM*	/	/	/	/	?
Cc1cccc(C(=O)NC(=S)Nc2ccc3[nH]c(=O)[nH]c3c2)c1	0%	-3%	?	i	0%	-7%
Cc1ccc(-n2c(-c3ccc(Br)cc3)c[n+]3c2CCc2ccc4cccnc4c2-3)cc1	1.4µM*	8.9µM*	5µM*	14µM*	3.2µM*	7.1µM*
O=C(CCc1ccccc1)NC(NC(=S)Nc1ccc(Cl)cc1)C(Cl)(Cl)Cl (stereo not drawn)	?	-95%	32µM*	/	-3%	-30%
C/C(=N\Nc1nc2c(s1)CCCC2)c1ccccc1	?	-42%	86%	i	?	13µM*
CCCOc1ccc(CNC(=S)N/N=C/c2ccc([N+](=O)[O-])cc2)cc1	1.6µM*	-42%	-20%	i	?	1.3µM*
